Compounds without any hit were thinned out: in the full panel of roughly 83,000, 20% have a hit.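 The test compound was applied at a single concentration to cells in 96-well plates for 48 hours, and percent growth was recorded.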 The source made the active and inactive calls. The calls were made as follows: active = growth percent below 10; inactive = the rest.

The assay relates to HL-60(TB) leukemia. Kind of assay: NCI-60 one-dose screen, 48 h (100 = growth as untreated, 0 = no growth, -100 = all killed). The settings on record: 10 µM unless noted.
As to `Cc1ccc2c(n1)C(=O)C(Cl)=C(Nc1cc(C(F)(F)F)cc(C(F)(F)F)c1)C2=O`, the growth is 40.7% (inactive). Then `CCCC[n+]1ccc(SCC(=O)n2ccc3ccccc32)c2ccccc21`, with 86.8% (inactive); and `O=S(=O)(Nc1ccc(I)c(Cl)c1)c1ccc(-c2cnc(C3CC3)o2)cc1`, with -1.6% (active); and `COc1ccc(N/N=C/c2c(-c3ccc(S(C)(=O)=O)cc3)nc3ccccn23)cc1`, with 39.4% (inactive). Turning to `O=C1CC2(CCOCC2)Oc2ncccc21`, the growth was 13.3% (inactive).

Consider `CN1CCN(c2ccc3c(C(N)=O)c(NC(=O)c4ccc(C(C)(C)C)cc4)sc3c2)CC1`, for which the growth was 28.5% (inactive). The same measure for `N#Cc1nc(-c2ccccc2)oc1S(=O)(=O)N1CCCCC1`: 10.5% (inactive). The same measure for `CC1(COc2ccc3ncc(C#Cc4cncc(C(=O)Nc5cccc(C(F)(F)F)c5)c4)n3n2)COC1`: 39.9% (inactive); for `O=S(=O)(NCCNc1nccc(-n2cnc3ccccc32)n1)c1ccc(Cl)cc1`: 113% (inactive); for `O=S(=O)(Nc1cc(Cl)cc(Cl)c1)c1ccc(-c2cnc(C3CC3)o2)cc1`: 8.29% (active). Turning to `OC1CCN(CCCOc2c3ccc(Cl)cc3nc3c2oc2ccc(Cl)cc23)CC1`, the growth is 22.4% (inactive). On to `Cc1ccsc1[C@H]1c2[nH]c3ccccc3c2C[C@H]2C(=O)N(CCCCCCC(=O)NO)CC(=O)N12`, for which the growth is 104% (inactive). Then `C=C1C(=O)O[C@@H]2C[C@@H](C)CCC(=O)[C@](C)(OC(C)=O)C[C@H](OC(=O)/C(C)=C\C)[C@@H]12`, with 26.4% (inactive). Regarding `COc1ccc(/C(=N\NC(N)=S)c2ccc(Cl)cc2)cc1OC`, the growth was 13.2% (inactive). As for `O=C(CCCCCC/C=C\c1csc(Br)n1)NO`, the growth is 78.5% (inactive).

Consider `NC(N)=Nc1ccc(Oc2cccc(Nc3ccc(Cl)c(C(F)(F)F)c3)c2)cc1`, for which the growth was 1.32% (active).

As for `NCCN1CCN(c2nc(-c3ccccc3)nc3nc(-c4ccccc4)oc23)CC1`, the growth is -5.94% (active). The same measure for `C=C(C=O)[C@@H]1CC[C@]2(C(=O)O)CC[C@]3(C)C(CC[C@@H]4[C@@](C)(CCC#N)[C@H](C(=C)C=O)CC[C@]43C)[C@@H]12` (some centres undefined): 2.63% (active). Consider `CC(C)(C)Nc1nc2c(OCCc3ccccc3)cccn2c1-c1ccccc1Cl`, for which the growth was -31.6% (active).

On to `CNC(=O)c1cc(Oc2ccc3nc(NC(=O)c4ccc(CN5CCN(C)CC5)c(C(F)(F)F)c4)sc3c2)ccn1`, for which the growth is 11.3% (inactive). Then `NS(=O)(=O)c1ccc(Nc2nc(SCc3ccccc3)nc3ccccc23)cc1`, with 60.5% (inactive); and `CCOC(=O)c1c(NCC(=O)Nc2ccc(Br)cc2)sc2c1CCCC2`, with 28.9% (inactive); and `Cn1cc(-c2nnc(N)nc2-c2cn(C)c3ccc(F)cc23)c2cc(F)ccc21`, with 79.3% (inactive). For the compound `COC(=O)c1[nH]nc2c1C1(C(=O)N(C)c3ccccc31)C(C#N)=C(N)O2` (centres undefined), the growth is 107% (inactive). Then `CS(=O)c1nccc(-c2c(-c3ccc(F)c(OCc4ccccc4)c3)nc3sccn23)n1` (centres undefined), with -6.35% (active); and `Cc1nc2cnc(N)c(C#Cc3cncc(C(=O)Nc4ccc(Cl)c(C(F)(F)F)c4)c3)c2nc1C`, with 15.8% (inactive).

Take `C=C(C)[C@@H]1CC[C@]2(C(=O)ON)CC[C@]3(C)[C@H](CC[C@@H]4[C@@]5(C)C/C(=C/c6ccc(Br)cc6)C(=O)C(C)(C)[C@@H]5CC[C@]43C)[C@@H]12`: the growth is 43.6% (inactive). As to `CC(=O)N1C(=S)NC(=O)C1CC(C)C` (centres undefined), the growth was 106% (inactive).

Consider `Cn1c(SC(C(=O)Nc2ccc(F)cc2)c2ccccc2)nc2ccccc2c1=O` (centres undefined), for which the growth is 103% (inactive). On to `COc1ccc(/C=N\NC(=O)c2cnn(CC(O)c3ccccc3)c2N)cc1OCc1ccc(Cl)cc1` (centres undefined), for which the growth is 99.7% (inactive). `COc1cc2nc(-c3ccc(C)cc3)cc(OCCCNCC3CCCO3)c2cc1OC` (centres undefined): the growth is 48.6% (inactive). The same measure for `NS(=O)(=O)c1nnc(/N=C/c2c(O)[nH]c3ccccc23)s1`: 123% (inactive); for `O=C(c1ccc(O)cc1)[C@@H]1CN[C@@]2(C(=O)Nc3ccccc32)[C@H]1c1ccc(F)cc1`: 95.4% (inactive). The same measure for `Fc1ccc(-c2cc3nc(C(Cl)Cl)nc(-c4ccccc4)n3n2)cc1`: -17.3% (active); for `Cc1ccc(N2CCN(C3=C(Cl)C(=O)c4ncccc4C3=O)CC2)cc1`: 3.39% (active); for `CC(=C(c1ccc(OCCN(C)C)cc1)c1ccc(OCCN(C)C)cc1)c1ccc(Cl)cc1`: -53.5% (active). The same measure for `CN(C)S(=O)(=O)c1oc(-c2ccccc2)nc1C#N`: 13.8% (inactive).

As for `Cc1ccc(S(=O)(=O)N/N=C/c2cn(-c3ccc(F)cc3)nc2-c2ccc(S(C)(=O)=O)cc2)cc1`, the growth was 97.5% (inactive). On to `COc1cc(-c2nc3ccc(-c4nnc(SCC(=O)Nc5ccc(C(=O)/C=C/c6ccc(Cl)cc6)cc5)o4)cc3[nH]2)cc(OC)c1OC`, for which the growth was 92.5% (inactive).
